Screens as filed in PubChem.
CHX counter: counter-screen hit for Shiga toxin inhibitors, cycloheximide | cell reporter, cycloheximide protein synthesis inhibition counterscreen | max response, % | 12% of 300,000 active | AID 2314; in the data active = max response mostly above about 13%, no sharp cut-off; inactive = mostly below about 14%; also: read at 38.3 µM for the half of the compounds with a filed dose; 0% is about no effect
Pf growth 48h: inhibits P. falciparum growth in the first generation, 48 h; 5.9% of 310,000 active; P. falciparum luciferase growth in erythrocytes, 48 h; Potency, µM (series often up to 28.7 µM), for the others: at the top dose activity change, negative = inhibition, actives largely listed as inhibitors; AID 504832; also: potency is read from the fitted curve at half-maximal effect; % is scaled to controls: 0 for no effect and ±100 for the full control effect
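Here the parasites carry a stable luciferase gene and grow inside erythrocytes in Albumax-based RPMI medium with compound for one erythrocytic cycle. Activity is scored as loss of luminescent signal.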
Shiga inhibitor: blocks Shiga toxin action in Vero cells | inhibition, % at 38.7 µM | Vero cells, Shiga toxin protein synthesis inhibition reporter | 9.2% of 290,000 active; in the data active = inhibition mostly above about 28%, no sharp cut-off; inactive = mostly below about 43%; also: 0% is about no effect
Pf growth 96h: P. falciparum growth inhibition at 96 hours | P. falciparum luciferase reporter growth, 96 h | Potency, µM (doses to about 28.7 µM), inactives show top-dose activity change, negative = inhibition, most hits filed as inhibitors | 6.9% of 320,000 active; also: potency is read from the fitted curve at half-maximal effect; % is scaled to controls: 0 for no effect and ±100 for the full control effect
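Parasite growth measured via integrated firefly luciferase reporter in P. falciparum. Infected erythrocytes at 2% hematocrit, 0.05% parasitemia final were treated 96 hours at 37 C under 5% CO2, and luminescence was read.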
SARS PLpro yeast: inhibitors of SARS-CoV papain-like protease in yeast. S. cerevisiae expressing SARS-CoV PLpro, growth rescue. Potency, µM (series often up to 32.9 µM), for the others: at the top dose activity, positive = growth rescue, usual class: activators. 0.19% of 330,000 active; calls by dose curve; also: potency is read from the fitted curve at half-maximal effect; 0% is about no effect; nearly all actives have a fitted effect of over 55% in size
AMA1-RON2 inh: inhibitors of Plasmodium falciparum AMA1-RON2 interaction. AlphaScreen AMA1-biotinylated RON2 peptide binding. Potency, µM (titrated, usually from 58.2 µM), without a hit: at the top dose activity change, negative = inhibition, most hits filed as inhibitors. 0.2% of 360,000 active;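 also: potency is read from the fitted curve at half-maximal effect; 0% = vehicle wells and -100% = peptide control; nearly all actives have a fitted effect of over 45% in size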
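AMA1 (3D7) with his tag at 25 nM final met compounds first, then biotinylated RON2 peptide at 25 nM; detection used donor plus acceptor beads, 10 µg/mL apiece, read by AlphaScreen after 30 min at room temperature.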
The depositor's hits bear a star; i = inactive; ? = inconclusive; . = no result shown; + = active, no number; [ ] = another dose, or the depositor's remark. Hits are enriched below; roughly 19% of the tested compounds scored in any of these assays. Unless noted, calls follow the shape of the dose curve; as a rule, active = well fitted curve in the direction sought with a large enough effect; inconclusive = small, poorly fitted or top-dose-only effect, or another doubt; inactive = no such curve, though single readings can be large; an effect the other way counts as inactive or inconclusive.

SMILES	CHX counter	Pf growth 48h	Shiga inhibitor	Pf growth 96h	SARS PLpro yeast	AMA1-RON2 inh
Cc1cc(/C=C2\C(=O)NC(=O)N(Cc3ccco3)C2=O)c(C)n1-c1ccc(C(=O)O)cc1	-2	13%	6	-2%	1%	5%
CC(=O)c1ccc(N2CCN(S(=O)(=O)c3cc(-c4cc(C)no4)ccc3C(C)C)CC2)cc1	-2	10µM*	11	?	-3%	-11%
CS(=O)(=O)c1ccc2nc(NC(=O)c3ccco3)sc2c1	36*	99%	40*	143%	-47%	-3%
Cc1ccc(OCCCCn2ccnc2)c([N+](=O)[O-])c1	21*	?	36	?	1%	-2%
CCOc1ccc(-c2cc(C(=O)NN)[nH]n2)cc1	43*	12%	44*	?	-6%	66%
CCOc1ccc(OCc2ccc(C(=O)NN)o2)cc1	30*	72%	54*	182%	1%	15%
O=C(O)C1NCCc2ccccc21 (centres undefined)	-6	?	-5	25%	7%	18%
O=C(CCCc1ccccc1)Nc1ccc2c(c1)OCCO2	36*	126%	66*	2%	0%	-6%
Cc1ccc(-n2ncc3c(NNC(=O)Cc4ccccc4)ncnc32)cc1	14*	32%	21	17%	2%	42%
COc1ccc(OCC(=O)OCC(=O)Nc2ccc3[nH]c(=O)[nH]c3c2)cc1	.	5%	.	5%	5%	-20%
Cc1ccc(S(=O)(=O)N2CCC(C(=O)N3CCCCCCC3)CC2)cc1C	.	.	.	.	.	38%
Cc1ccccc1C(=O)Nc1cccc(C(=O)Nc2ccccc2C(=O)O)c1	-2	4%	-3	-26%	-4%	1%
COc1ccccc1NC(=O)CSc1nc(O)cc(=O)n1C	-3	-17%	-19	.	2%	6%
O=C(NCCc1cccs1)C(c1ccccc1)c1ccccc1	0	-35%	19	12µM*	6%	1%
O=C(OCC#Cc1c(COC(=O)c2ccccc2)nnn1Cc1ccccc1)c1ccccc1	-1	?	-5	31%	3%	11%
COc1ccc(NC(=O)c2cnn(-c3ccccc3)c2C)cc1OC	39*	26%	80*	-10%	-8%	3%
CCOC(=O)C(C#N)=C(c1ccccc1)c1ccccc1	.	-12%	.	?	.	.
Cc1ccc(NC(=O)CCC(=O)c2cccs2)c(O)c1	66*	61%	74*	90%	-1%	13%
Cc1nn(C)c(C)c1S(=O)(=O)N1CCCC(C(=O)N2CCN(c3ccc(Cl)cc3)CC2)C1 (centres undefined)	-1	4.7µM*	-9	?	1%	-6%
C/C(=N\N1CCCCC1c1cccnc1)c1c(O)n(C2CCCCC2)c(=S)[nH]c1=O (centres undefined)	-4	9.3µM*	-7	3.3µM*	-9%	17%
CCN(CC)CCNC(=O)c1ccc(NC(=O)c2cn(-c3ccccc3)nc2-c2cccs2)cc1	6	12µM*	42	?	-1%	-6%
COc1ccc(-c2nc3cc(NC(=S)NC(=O)Cc4ccccc4)ccc3o2)cc1	35*	170%	37	-7%	-28%	1%[11.6 µM]
Cc1ccc(S(=O)(=O)N(C)c2ccc(C(=O)N(C)Cc3nc4ccccc4c(=O)[nH]3)cc2)cc1	.	12µM*	.	5.9µM*	-2%	-8%
Cc1nc2sc3c(c2c2nnc(SCC(=O)NCc4ccco4)n12)CCCC3	28*	-13%	+	16%	-18%	-8%
CCCOc1ccc(OCCn2nc(C(=O)O)c3ccccc3c2=O)cc1	-2	-11%	17	-18%	-2%	-12%
SMILES	CHX counter	Pf growth 48h	Shiga inhibitor	Pf growth 96h	SARS PLpro yeast	AMA1-RON2 inh
Cc1cc(C(=O)Nc2ccc(Br)cn2)sc1C	.	221%	.	392%	-6%	-2%
Cc1c(C(=O)N2CCCCC2)c(S(=O)(=O)NCc2ccc(N(C)C)cc2)c(C)n1C	2	-5%	3	0.83µM*	-14%	-5%
COCCNC(=S)N/N=C(\C)c1ccccc1O	31*	2.9µM*	94*	?	9%	64%
COc1ccc2cc(C3OCCO3)c(Cl)nc2c1	60*	184%	128*	18%	-1%	7%
CCc1nc(N)nc(N)c1-c1ccc(Cl)cc1	-4	0.083µM*	-10	4.3µM*	1%	0%
COc1ccc(N2C(=O)C3C4C=CC(C4)C3C2=O)c([N+](=O)[O-])c1 (centres undefined)	2	-16%	-5	33%	5%	11%
O=C(NCc1ccccc1)C(c1ccc(O)cc1)N(C(=O)c1cnccn1)c1ccccc1 (centres undefined)	-3	-4%	-7	-46%	2%	2%
O=[N+]([O-])c1ccc(/C=N/Nc2nc(N3CCCCCC3)nc(N3CCCCCC3)n2)o1	-2	5.2µM*	-6	?	-48%	-18%
COc1ccc(/C=C2\SC(=S)N(Cc3cccnc3)C2=O)cc1C	-2	?	-10	?	4%	-19%
CC1(C(=O)NS(=O)(=O)c2ccc(Br)cc2)CCN1C(=O)CCC1CCCC1 (centres undefined)	.	.	.	.	.	2%
O=C(CSc1ccc2c(c1)OCCO2)Nc1ccc(Br)cc1	-1	38%	-32	69%	-16%	3%
CCOc1ccccc1NS(=O)(=O)c1cccs1	-3	10%	1	.	1%	?
CC1CCCCN1C(=O)Cn1cc(C#N)c2ccccc21 (centres undefined)	-2	-18%	-13	6%	-14%	2%
COc1ccc(-c2ccc3c(c2)S(=O)(=O)c2cccc(C(=O)NC[C@@H]4CCCO4)c2C3=O)cc1OC	.	13µM*	.	?	-3%	-20%
C/C(=N\NC(=O)c1cc(C)oc1C)c1ccc(C)c([N+](=O)[O-])c1	.	?	.	?	-5%	2%
COc1ccc(NC(=O)CN(C)C(C)C(=O)NC(=O)NC2CCCCC2)cc1 (centres undefined)	5	-7%	-8	?	5%	86%
Cn1c(/C(C#N)=C(\O)c2ccc([N+](=O)[O-])s2)nc2ccccc21	-3	.	-4	0%	2%	0%
COCCCN1C(=O)C(=O)/C(=C(/O)c2ccc(S(=O)(=O)N3CCCCC3)cc2)C1c1ccc(OC)cc1 (centres undefined)	-2	32%	-5	13%	2%	-6%
O=C(Nc1ccc(-c2nc3cc(Cl)ccc3o2)cc1)C1CCCO1 (centres undefined)	30*	232%	70*	i	11%	7%
CCCC(=O)N(CCN1CCOCC1)c1nc2c(OCC)cccc2s1	-3	-7%	-8	16%	?	-7%
O=C(N/N=C/c1cccc(Br)c1)C1CC(=O)N(c2ccccc2)C1 (centres undefined)	-1	9%	3	-9%	-1%	12%
O=c1[nH]cnc2scc(-c3ccccc3)c12	-2	2.6µM*	-6	-20%	1%	-3%
